Experimental data taken from PubChem BioAssay AID1159580 (chemical genetic matrix, 2015).
Several values for one entry are separate records, joined by “and”; a condition that tells them apart may be missing. Equal values may be shown once. In all, about 5,500 compounds went through this assay and about 2,000 (36%) were called active. Roughly 18% stayed inconclusive and do not appear here. Cut-off read from the data, not from the text of the source: active = normalized growth mostly below about 0.91 (no sharp cut-off); inconclusive = no clear call, values can overlap the other calls; inactive = mostly above about 0.92. This is one part of the list.

Assay: chemical genetic growth profiling, strain panel (AID 1159580);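 note: tested at 20 µM; growth read once vehicle control cultures reached saturation at 30 °C; 1 = growth at the plate median or of vehicle wells; lower values mean less growth of the strain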
Settings: S. cerevisiae deletion strains, growth OD

Measured: normalized growth

COc1cc2c(cc1OC)C(=O)C(CC1CCN(Cc3ccccc3)CC1)C2 (stereo not given)
inactive: locus YAL013W, strain DEP1, stronger effect = lower value 0.953 | locus YAL021C, strain ccr4, stronger effect = lower value 0.942 | locus YAL030W, strain snc1, stronger effect = lower value 1.01 | locus YBL061C, strain skt5, stronger effect = lower value 0.974 | locus YBR009C, strain hhf1, stronger effect = lower value 0.975 | locus YBR021W, strain FUR4, stronger effect = lower value 1.03 | locus YBR023C, strain chs3, stronger effect = lower value 0.988 | locus YBR171W, strain sec66, stronger effect = lower value 1.03 | locus YBR229C, strain ROT2, stronger effect = lower value 1.01 | locus YBR279W, strain paf1, stronger effect = lower value 0.972 | locus YCL011C, strain gbp2, stronger effect = lower value 0.978 | locus YCL016C, strain dcc1, stronger effect = lower value 0.986 | locus YCL029C, strain bik1, stronger effect = lower value 0.989 | locus YCL061C, strain MRC1, stronger effect = lower value 0.967 | locus YCL069W, strain vba3, stronger effect = lower value 1.02 | locus YCR088W, strain abp1, stronger effect = lower value 1.01 | locus YDL005C, strain med2, stronger effect = lower value 1.03 | locus YDL035C, strain GPR1, stronger effect = lower value 0.869 | locus YDL040C, strain nat1, stronger effect = lower value 0.981 | locus YDL101C, strain DUN1, stronger effect = lower value 0.948 | locus YDL185W, strain tfp1, stronger effect = lower value 0.998 | locus YDL192W, strain arf1, stronger effect = lower value 0.926 | locus YDR001C, strain nth1, stronger effect = lower value 1.02 | locus YDR069C, strain doa4, stronger effect = lower value 0.935 | locus YDR150W, strain NUM1, stronger effect = lower value 0.977 | locus YDR159W, strain sac3, stronger effect = lower value 0.953 | locus YDR195W, strain ref2 1.08 | locus YDR297W, strain sur2, stronger effect = lower value 0.989 | locus YDR334W, strain swr1, stronger effect = lower value 1.02 | locus YDR335W, strain msn5, stronger effect = lower value 0.999 | locus YDR388W, stronger effect = lower value 0.998 | locus YDR392W, strain spt3, stronger effect = lower value 1.09 | locus YEL003W, strain gim4, stronger effect = lower value 0.988 | locus YEL037C, strain rad23, stronger effect = lower value 1.02 | locus YEL061C, strain CIN8 (second series), stronger effect = lower value 1.04 | locus YEL061C, strain CIN8, stronger effect = lower value 1.06 | locus YER015W, strain faa2, stronger effect = lower value 0.947 | locus YER016W, strain bim1, stronger effect = lower value 1 | locus YER110C, stronger effect = lower value 0.992 | locus YER111C, strain swi4, stronger effect = lower value 1.02 | locus YER155C, strain BEM2 (second series), stronger effect = lower value 1.02 | locus YER155C, strain BEM2, stronger effect = lower value 1.01 | locus YFR010W, strain ubp6, stronger effect = lower value 1.03 | locus YGL078C, strain dbp3, stronger effect = lower value 0.976 | locus YGL086W, strain mad1, stronger effect = lower value 0.954 | locus YGL167C, strain pmr1, stronger effect = lower value 0.961 | locus YGL173C, strain kem1, stronger effect = lower value 1.01 | locus YGL227W, strain vid30, stronger effect = lower value 1.06 | locus YGL240W, strain doc1, stronger effect = lower value 0.994 | locus YHR013C, strain ard1, stronger effect = lower value 0.955 | locus YHR027C, strain rpn1, stronger effect = lower value 0.99 | locus YHR030C, strain SLT2, stronger effect = lower value 0.94 and 0.973 | locus YHR079C, strain IRE1 (second series), stronger effect = lower value 0.951 | locus YHR079C, strain IRE1, stronger effect = lower value 0.949 | locus YHR094C, strain hxt1, stronger effect = lower value 1 | locus YHR142W, strain chs7, stronger effect = lower value 0.919 | locus YHR200W, strain rpn10, stronger effect = lower value 0.973 | locus YIL066C, strain RNR3, stronger effect = lower value 0.896 | locus YIL073C, strain SPO22, stronger effect = lower value 0.904 | locus YIL125W, strain kgd1, stronger effect = lower value 1.01 | locus YIR030C, strain dcg1, stronger effect = lower value 0.985 | locus YJL092W, strain hpr5, stronger effect = lower value 1.02 | locus YJL095W, strain BCK1 (second series), stronger effect = lower value 0.994 | locus YJL115W, strain asf1, stronger effect = lower value 1.02 | locus YJL129C, strain trk1, stronger effect = lower value 0.896 | locus YJL134W, strain LCB3, stronger effect = lower value 0.996 | locus YJL154C, strain vps35, stronger effect = lower value 1.01 | locus YJL164C, strain tpk1, stronger effect = lower value 1 | locus YJL166W, strain qcr8, stronger effect = lower value 0.931 | locus YJL168C, strain set2, stronger effect = lower value 0.998 | locus YJL187C, strain SWE1, stronger effect = lower value 0.975 | locus YJR043C, strain POL32, stronger effect = lower value 0.872
0.657 (active) and 1.01 (inactive): locus YJL095W, strain BCK1, stronger effect = lower value
active: locus YAL026C, strain drs2, stronger effect = lower value 0.606 | locus YDL074C, strain BRE1, stronger effect = lower value 0.734 | locus YDL134C, strain PPH21, stronger effect = lower value 0.798 | locus YDR101C, strain arx1, stronger effect = lower value 0.904 | locus YDR137W, strain rgp1, stronger effect = lower value 0.627 | locus YDR162C, strain NBP2, stronger effect = lower value 0.807 | locus YDR318W, strain mcm21, stronger effect = lower value 0.913 | locus YDR502C, strain sam2, stronger effect = lower value 0.834 | locus YER167W, strain BCK2, stronger effect = lower value 0.829 | locus YGL248W, strain PDE1, stronger effect = lower value 0.818 | locus YGL253W, strain hxk2, stronger effect = lower value 0.891 | locus YGR078C, strain PAC10, stronger effect = lower value 0.821 | locus YGR135W, strain pre9, stronger effect = lower value 0.787 | locus YGR229C, strain SMI1, stronger effect = lower value 0.523 | locus YGR252W, strain gcn5, stronger effect = lower value 0.742 | locus YHR129C, strain ARP1, stronger effect = lower value 0.876 | locus YJL187C, strain SWE1 (second series), stronger effect = lower value 0.849
